Test [1] in a line: NCI Yeast Anticancer Drug Screen. Data for the rad50 strain (AID 155).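 Also: 0% = growth of vehicle-only cultures of the same strain.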 The settings on record: S. cerevisiae rad50 strain growth inhibition; at 50.0 µM; hits give high values. The gist of the method: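 Compounds were tested on a yeast strain with an engineered DNA damage repair alteration; the reported value is growth inhibition normalised to vehicle treatment.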
Test [2] in a line: NCI Yeast Anticancer Drug Screen. Data for the mec2-1 strain (AID 157). The settings on record: S. cerevisiae mec2-1 strain, at 50.0 µM, hits give high values. The gist of the method: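 Yeast mec2-1 mutant treated with compound. Readout: growth inhibition vs vehicle controls.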
Test [3] can be described thus: NCI Yeast Anticancer Drug Screen. Data for the sgs1 mgt1 strain (AID 161).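 Also: 0% = growth of cultures given vehicle only.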 The settings on record: S. cerevisiae sgs1 mgt1 strain, at 50.0 µM, hits give high values. In short, it runs like this:
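Genetically altered yeast, compound exposure, growth inhibition relative to vehicle.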

Test [4] can be described thus: NCI Yeast Anticancer Drug Screen. Data for the cln2 rad14 strain (AID 165).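 Also: 0% = growth equal to vehicle treated cultures.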 The settings on record: S. cerevisiae cln2 rad14 strain, at 50.0 µM, hits give high values. In short, it runs like this: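 cln2 rad14 yeast strain; compound exposure; growth inhibition read vs vehicle controls.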
Test [5] is described as follows: NCI Yeast Anticancer Drug Screen. Data for the bub3 strain (AID 167). The settings on record: S. cerevisiae bub3 mutant strain, at 50.0 µM, hits give high values. In short, it runs like this: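 Growth of a checkpoint-deficient yeast mutant is measured after compound exposure. Values represent inhibition relative to vehicle.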
Test [6] is described as follows: NCI Yeast Anticancer Drug Screen. Data for the mlh1 rad18 strain (AID 175). The settings on record: S. cerevisiae mlh1 rad18 strain growth inhibition; at 50.0 µM; hits give high values. The gist of the method:
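Yeast w/ defined DNA-repair lesions; compound exposure; growth vs vehicle controls → % inhibition.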

The panel holds about 79,000 compounds, 15% with a hit somewhere; the sample as a whole holds those more often. Values without a mark were called inactive. Active and inactive are the calls of the source. Rule as the data show it: active = growth inhibition above about 70%; inactive = the rest.

As for `O=c1[nH][nH]c(=O)c2c1nc(SCCc1ccccc1)n2Cc1ccccc1`, the growth inhibition is 26.4% in test [1]; 4.55% in test [2]; 11.7% in test [3]; 19.4% in test [4]; 1.8% in test [5]; 14.8% in test [6].
On to `C#CC1(NC(=O)c2ccccc2C(=O)Nc2cccc(C(F)(F)F)c2)CCCCC1`, for which the growth inhibition in test [1] was -12.9%; in test [2] it was -19.1%; in test [3] it was -14.2%; in test [4], 11.3%; in test [5] it was -20.1%; in test [6], -14.2%.
In the case of `CSc1nc(=O)[nH]c2c1[nH]c(=O)n2-c1ccccc1`, the growth inhibition was 1.2% in test [1]; 5.85% in test [2]; -6.35% in test [3]; -15.7% in test [4]; 8.3% in test [5]; -9.05% in test [6].
With `CN1C(=O)C(O)CC1c1ccccc1C(F)(F)F` (stereo unspecified), the growth inhibition in test [1] was 11.7%; in test [2] it was 4.2%; in test [3] it was 31.2%; in test [4], 17.9%; in test [5], 5.05%; in test [6], -30.6%.
As to `CC/C(=N\NC(=O)c1ccncc1)c1ccc(Cl)cc1`, the growth inhibition is 1.1% in test [1]; 9.05% in test [2]; -3.15% in test [3]; 17.9% in test [4]; 2.9% in test [5]; -1.95% in test [6].
With `CCCCNC(=O)c1cccc(OC)c1OC`, the growth inhibition was 2.25% in test [1]; -1.55% in test [2]; 4.3% in test [3]; 2.35% in test [4]; -5.65% in test [5]; 3.45% in test [6].
Take `Cc1cc(N)ccc1N=Nc1cc(S(=O)(=O)O)c2cccc(S(=O)(=O)O)c2c1`: the growth inhibition was -4.4% in test [1]; 22.1% in test [2]; -2.65% in test [3]; 3.95% in test [4]; 8.85% in test [5]; -4.55% in test [6].
As to `COC(=O)/C(C#N)=C(/NCCN)Nc1ccccc1`, the growth inhibition in test [1] is -10.5%; in test [2] it was -16.4%; in test [3], -39%; in test [4] it was 10.1%; in test [5], -3.1%; in test [6] it was -8.15%.
For the compound `COc1ccc2nc3cc(Cl)ccc3c(Nc3ccc(C(O)CCN(C)C)cc3)c2c1` (stereo unspecified), the growth inhibition in test [1] was 39.8%; in test [2], -2.1%; in test [3], 25.4%; in test [4] it was 24.4%; in test [5], -2.1%; in test [6], 5.3%.
Regarding `CCCCCCc1cc2cc(C(=O)Nc3nc(C45CC6CC(CC(C6)C4)C5)cs3)c(=O)oc2cc1O`, the growth inhibition in test [1] is -16.4%; in test [2], -19.8%; in test [3], -1.15%; in test [4], 17.9%; in test [5], -16.6%; in test [6], -11.7%.
With `Cn1c2cc(Cl)c(Cl)cc2nc2cc3c(cc21)c(Cl)c(=O)c1cc2cc(Cl)c(Cl)cc2cc13`, the growth inhibition in test [1] is 31.8%; in test [2], 8.65%; in test [3], 11.3%; in test [4], 25.9%; in test [5] it was -2.85%; in test [6], 20.3%.
Take `COc1cc(NS(=O)(=O)c2ccc(N)cc2)c2ncccc2c1`: the growth inhibition in test [1] is 1.2%; in test [2], 22.8%; in test [3] it was 8.8%; in test [4], -17.1%; in test [5] it was 4.5%; in test [6], 2.95%.
In the case of `O=C1OC(c2ccc(O)c(-c3ccccc3)c2)(c2ccc(O)c(-c3ccccc3)c2)c2c(Cl)c(Cl)c(Cl)c(Cl)c21`, the growth inhibition in test [1] is -16.4%; in test [2] it was -18.4%; in test [3], 19.1%; in test [4], -18.6%; in test [5], -33.1%; in test [6] it was 1.45%.
Turning to `C=C(S(=O)(=O)CC)S(=O)(=O)CC`, the growth inhibition in test [1] was 28.9%; in test [2], -7.75%; in test [3] it was -3.8%; in test [4], -53%; in test [5], -6.5%; in test [6] it was 4.4%.
For `CC(O)C1OC(n2cnc3c(=S)nc[nH]c32)C(O)C1O` (stereo unspecified), the growth inhibition in test [1] is 7.5%; in test [2], 15.7%; in test [3] it was 0.6%; in test [4] it was -98.1%; in test [5], -4.85%; in test [6] it was -13.3%.
Consider `COc1ccccc1C(O)(c1ccccc1)C(O)(c1ccccc1)c1ccccc1OC` (stereo unspecified), for which the growth inhibition is -20.1% in test [1]; 2.65% in test [2]; -20.2% in test [3]; 15.6% in test [4]; -5.65% in test [5]; -4.2% in test [6].
On to `CC(C(=O)c1ccccc1)C(c1ccccc1)N1CCOCC1` (stereo unspecified), for which the growth inhibition in test [1] was 2.1%; in test [2], -7.5%; in test [3] it was -16.3%; in test [4], 3.25%; in test [5], 6.35%; in test [6], -5.15%.
As to `O=C(CBr)c1cc2ncccc2c2ccccc12`, the growth inhibition in test [1] was 46.6%; in test [2], 51%; in test [3], 62.2%; in test [4], 98.6% (active); in test [5], 99% (active); in test [6], 68.9%.
On to `COc1c2c(cc3c1-c1c(cc4c(c1OC)OCO4)CC(C)C(C)C3)OCO2` (stereo unspecified), for which the growth inhibition in test [1] is 12.4%; in test [2] it was 24.4%; in test [3], 21%; in test [4] it was 15.2%; in test [5] it was 40.1%; in test [6] it was 29.6%.
On to `CSc1cc(Cl)c(C)cc1S(=O)(=O)NC(=O)NNc1cccc(C(F)(F)F)n1`, for which the growth inhibition in test [1] is 15.2%; in test [2], 5.25%; in test [3], 9.5%; in test [4], -5.4%; in test [5], -4.9%; in test [6], 24.6%.
With `CN1C[C@H]2[C@@H](C1=O)[C@H](c1ccc([N+](=O)[O-])cc1)ON2C`, the growth inhibition was -50.5% in test [1]; -72.5% in test [2]; -39.7% in test [3]; 14.9% in test [4]; 1.2% in test [5]; -33.8% in test [6].

Source of the values: PubChem BioAssay (NCI).
